Measured values published in PubChem BioAssay (EPA / NIEHS).
Calls of active or inactive are those of the source. Rule for the calls: active = hit-call score of the fitted dose curve at least 0.9, where 1 is the maximum; inactive = score below 0.9.

Columns and labels:
Conditions in all cases: mRNA level, 48 h; actives raise or lower the signal
CYP2E1 (gene 1571) = experiment: LTEA_HepaRG_CYP2E1: Life Technologies and Expression Analysis (LTEA) Assay for CYP2E1 using HepaRG (AID 2283485)
Method in brief: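 Human liver line HepaRG, plated 48 h, then serum-free induction medium + chemical x 48 h; 8-pt CRC from 100 uM, half-log, 0.5% DMSO, n=2. Readout: CYP2E1 mRNA qRT-PCR vs ACTB/GAPDH/POLR2A; bidirectional fit vs DMSO.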

CYP4A11 (gene 1579) = experiment: LTEA_HepaRG_CYP4A11: Life Technologies and Expression Analysis (LTEA) Assay for CYP4A11 using HepaRG (AID 2283486)
Method in brief: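 HepaRG, 48 h chem exposure, 8 conc (100 uM top, half-log), 0.5% DMSO vehicle; qRT-PCR readout, housekeeping-gene normalized; bidirectional curve fit vs DMSO baseline.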

[1] = read-out: Cytochrome P450 3A4 (Homo sapiens) (UniProt P08684); experiment: LTEA_HepaRG_CYP3A4: Life Technologies and Expression Analysis (LTEA) Assay for CYP3A4 using HepaRG (AID 2283487)
Method in brief: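 In a human hepatic line (HepaRG), duplicate wells were treated 48 h with up to 100 uM chemical in half-log dilutions. Endpoint: CYP3A4 mRNA induction or loss relative to 0.5% DMSO vehicle, by qRT-PCR.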

[2] = read-out: DNA damage-inducible transcript 3 (DDIT3), DDIT3 (gene 1649); experiment: LTEA_HepaRG_DDIT3: Life Technologies and Expression Analysis (LTEA) Assay for DNA damage-inducible transcript 3 (DDIT3) using HepaRG (AID 2283488)
Method in brief: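 HepaRG plated 48 h, switched to serum-free induction medium, dosed 48 h (100 uM top, half-log, 8 pts, 0.5% DMSO, n=2); RNA isolated; DDIT3 by qRT-PCR; bidirectional curve fit vs DMSO.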

[3] = read-out: Pro-epidermal growth factor (Homo sapiens) (UniProt P01133); experiment: LTEA_HepaRG_EGF: Life Technologies and Expression Analysis (LTEA) Assay for Epidermal growth factor (EGF) using HepaRG (AID 2283489)
Method in brief: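 HepaRG, 48 h dosing, 100 uM top, half-log x8, 0.5% DMSO. Readout: TaqMan qRT-PCR (Fluidigm array), housekeeping-normalized. Gain or loss of signal fit vs DMSO.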

[4] = read-out: Early growth response protein 1 (EGR1) transcription factor, EGR1 (gene 1958); experiment: LTEA_HepaRG_EGR1: Life Technologies and Expression Analysis (LTEA) Assay for Early growth response protein 1 (EGR1) transcription factor using HepaRG (AID 2283490)
Method in brief: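 Differentiated human HepaRG cells in serum-free induction medium were exposed in duplicate for 48 h to eight concentrations (top 100 uM, half-log steps) in 0.5% DMSO. EGR1 mRNA was quantified by qRT-PCR, normalized to ACTB, GAPDH and POLR2A, and fitted bidirectionally versus DMSO.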

[5] = read-out: Cytochrome P450 3A7 (Homo sapiens) (UniProt P24462); experiment: LTEA_HepaRG_CYP3A7: Life Technologies and Expression Analysis (LTEA) Assay for CYP3A7 using HepaRG (AID 2283492)
Method in brief: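 Human HepaRG liver cells, 48 h post-plating, switched to serum-free induction medium and exposed in duplicate for 48 h. Dosing: 100 uM top, half-log dilutions, 8 points, 0.5% DMSO vehicle. Read-out: CYP3A7 mRNA, gain or loss fitted against DMSO baseline.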

CYP3A5 (gene 1577) = experiment: LTEA_HepaRG_CYP3A5: Life Technologies and Expression Analysis (LTEA) Assay for CYP3A5 using HepaRG (AID 2283493)
Method in brief: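 HepaRG plated 48 h, switched to serum-free induction medium, chemicals added 48 h (max 100 uM, half-log, 0.5% DMSO). RNA isolated; CYP3A5 by TaqMan qRT-PCR. Gain/loss vs DMSO.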

[6] = read-out: Fatty Acid-Binding Protein 1 (FABP1), FABP1 (gene 2168); experiment: LTEA_HepaRG_FABP1: Life Technologies and Expression Analysis (LTEA) Assay for Fatty Acid-Binding Protein 1 (FABP1) using HepaRG (AID 2283494)
Method in brief: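 Differentiated human HepaRG cells were exposed in duplicate for 48 h in serum-free induction medium to 8-point half-log concentration series topping at 100 uM in 0.5% DMSO. FABP1 mRNA measured by TaqMan qRT-PCR, normalized to ACTB/GAPDH/POLR2A; bidirectional fit versus DMSO.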

[7] = read-out: Cytochrome P450 4A22 (Homo sapiens) (UniProt Q5TCH4); experiment: LTEA_HepaRG_CYP4A22: Life Technologies and Expression Analysis (LTEA) Assay for Cytochrome P450 4A22 (CYP4A22) using HepaRG (AID 2283495)
Method in brief: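 Readout is CYP4A22 transcript induction or loss, quantified by qRT-PCR and normalized to ACTB, GAPDH and POLR2A. Human HepaRG cells receive test chemicals for 48 h at eight half-log concentrations from 100 uM in 0.5% DMSO.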

[8] = read-out: Cytochrome P450 7A1 (Homo sapiens) (UniProt P22680); experiment: LTEA_HepaRG_CYP7A1: Life Technologies and Expression Analysis (LTEA) Assay for Cytochrome P450 7A1 (CYP7A1) using HepaRG (AID 2283496)
Method in brief: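 HepaRG cells plated 48 h, then switched to serum-free induction medium and exposed in duplicate for 48 h to 8-point half-log series from 100 uM in 0.5% DMSO. CYP7A1 mRNA by qRT-PCR (TaqMan), normalized to ACTB/GAPDH/POLR2A; bidirectional fit versus DMSO.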

[9] = read-out: Glutathione S-Transferase (GSTA2), GSTA2 (gene 2939); experiment: LTEA_HepaRG_GSTA2: Life Technologies and Expression Analysis (LTEA) Assay for Glutathione S-Transferase (GSTA2) using HepaRG (AID 2283497)
Method in brief: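 Human HepaRG cells, plated 48 h, then exposed in serum-free induction medium for 48 h to eight half-log concentrations up to 100 uM in 0.5% DMSO, duplicate. GSTA2 mRNA by qRT-PCR, normalized to ACTB/GAPDH/POLR2A; bidirectional fit versus DMSO.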

[10] = read-out: Glutamate-cysteine ligase catalytic (GCLC), GCLC (gene 2729); experiment: LTEA_HepaRG_GCLC: Life Technologies and Expression Analysis (LTEA) Assay for Glutamate-cysteine ligase catalytic (GCLC) using HepaRG (AID 2283498)
Method in brief: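 Differentiated human HepaRG cells, plated 48 h then switched to serum-free induction medium, were exposed in duplicate for 48 h to 8 half-log concentrations topping at 100 uM in 0.5% DMSO. GCLC mRNA was quantified by qRT-PCR against ACTB, GAPDH and POLR2A.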

[11] = read-out: growth arrest and DNA damage 45 (GADD45G), GADD45G (gene 10912); experiment: LTEA_HepaRG_GADD45G: Life Technologies and Expression Analysis (LTEA) Assay for growth arrest and DNA damage 45 (GADD45G) using HepaRG (AID 2283499)
Method in brief: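 Gain or loss of GADD45G mRNA, quantified by TaqMan qRT-PCR against three housekeeping genes, is fitted in both directions relative to 0.5% DMSO. Human HepaRG cultures receive test chemical for 48 h at up to 100 uM.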

[12] = read-out: Glutamate-cysteine ligase regulatory (GCLM), GCLM (gene 2730); experiment: LTEA_HepaRG_GCLM: Life Technologies and Expression Analysis (LTEA) Assay for Glutamate-cysteine ligase regulatory (GCLM) using HepaRG (AID 2283500)
Method in brief: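 Cells were plated, cultured 48 h, switched to serum-free induction medium, then dosed in duplicate for 48 h at eight half-log concentrations up to 100 uM. RNA was then profiled by qRT-PCR; gain or loss versus DMSO was fitted.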

[13] = read-out: Glutathione S-transferase M3 (GSTM3), GSTM3 (gene 2947); experiment: LTEA_HepaRG_GSTM3: Life Technologies and Expression Analysis (LTEA) Assay for Glutathione S-transferase M3 (GSTM3) using HepaRG (AID 2283501)
Method in brief: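 HepaRG, plated 48 h, then serum-free induction medium; test chemical 48 h, duplicate; 100 uM top, half-log x8, 0.5% DMSO. Read-out: GSTM3 mRNA (TaqMan qRT-PCR, Fluidigm array). Bidirectional fit vs DMSO.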

[14] = read-out: Heat shock 70 kDa protein 1 (HSPA1A), gene 3303; experiment: LTEA_HepaRG_HSPA1A: Life Technologies and Expression Analysis (LTEA) Assay for Heat shock 70 kDa protein 1 (HSPA1A) using HepaRG (AID 2283502)
Method in brief: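 Readout is HSPA1A transcript level by microfluidic qRT-PCR, normalized to three housekeeping genes and analysed for gain or loss of signal relative to 0.5% DMSO. Human HepaRG cultures received test chemicals for 48 h at up to 100 uM.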

[15] = read-out: Hypoxia-inducible factor 1-alpha (Homo sapiens) (UniProt Q16665); experiment: LTEA_HepaRG_HIF1A: Life Technologies and Expression Analysis (LTEA) Assay for Hypoxia-inducible factor 1 (HIF1A) Trancription factor using HepaRG (AID 2283503)
Method in brief: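 Differentiated HepaRG cells in serum-free induction medium exposed 48 h, in duplicate, to 8-point half-log series from 100 uM in 0.5% DMSO. HIF1A mRNA measured by TaqMan qRT-PCR, normalized to ACTB/GAPDH/POLR2A, fitted bidirectionally versus DMSO.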

[16] = read-out: 3-Hydroxy-3-Methylglutaryl-CoA Synthase 2 (HMGCS2), HMGCS2 (gene 3158); experiment: LTEA_HepaRG_HMGCS2: Life Technologies and Expression Analysis (LTEA) Assay for 3-Hydroxy-3-Methylglutaryl-CoA Synthase 2 (HMGCS2) using HepaRG (AID 2283504)
Method in brief: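 HepaRG, plated 48 h then switched to serum-free induction media; cmpd 8-pt, max 100 uM, 1/2-log, 0.5% DMSO, n=2, 48 h. HMGCS2 mRNA by Fluidigm TaqMan qRT-PCR, ACTB/GAPDH/POLR2A norm; bidirectional fit vs DMSO.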

[17] = read-out: Ezrin (EZR), EZR (gene 7430); experiment: LTEA_HepaRG_EZR: Life Technologies and Expression Analysis (LTEA) Assay for Ezrin (EZR) using HepaRG (AID 2283491)
Method in brief: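 Gain or loss of EZR mRNA is scored relative to 0.5% DMSO in human HepaRG cultures treated 48 h with test chemicals in duplicate, eight half-log concentrations from 100 uM.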

Measured: AC50

Sequence of Cytochrome P450 3A7 (Homo sapiens) (P24462 whole entry, looked up): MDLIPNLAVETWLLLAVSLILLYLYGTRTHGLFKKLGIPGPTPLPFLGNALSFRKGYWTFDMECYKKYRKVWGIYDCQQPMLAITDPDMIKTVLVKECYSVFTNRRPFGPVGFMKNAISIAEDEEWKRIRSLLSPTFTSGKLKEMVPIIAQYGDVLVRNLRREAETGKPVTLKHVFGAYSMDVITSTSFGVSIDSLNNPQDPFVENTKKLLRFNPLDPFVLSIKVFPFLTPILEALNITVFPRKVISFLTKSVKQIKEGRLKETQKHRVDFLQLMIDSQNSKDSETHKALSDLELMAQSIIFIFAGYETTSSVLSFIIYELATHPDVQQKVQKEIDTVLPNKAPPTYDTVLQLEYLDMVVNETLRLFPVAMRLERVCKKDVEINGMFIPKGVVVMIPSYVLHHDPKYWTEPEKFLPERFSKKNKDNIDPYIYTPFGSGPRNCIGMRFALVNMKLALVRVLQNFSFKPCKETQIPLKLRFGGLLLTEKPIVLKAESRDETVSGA
Sequence of Hypoxia-inducible factor 1-alpha (Homo sapiens) (Q16665 whole entry, looked up): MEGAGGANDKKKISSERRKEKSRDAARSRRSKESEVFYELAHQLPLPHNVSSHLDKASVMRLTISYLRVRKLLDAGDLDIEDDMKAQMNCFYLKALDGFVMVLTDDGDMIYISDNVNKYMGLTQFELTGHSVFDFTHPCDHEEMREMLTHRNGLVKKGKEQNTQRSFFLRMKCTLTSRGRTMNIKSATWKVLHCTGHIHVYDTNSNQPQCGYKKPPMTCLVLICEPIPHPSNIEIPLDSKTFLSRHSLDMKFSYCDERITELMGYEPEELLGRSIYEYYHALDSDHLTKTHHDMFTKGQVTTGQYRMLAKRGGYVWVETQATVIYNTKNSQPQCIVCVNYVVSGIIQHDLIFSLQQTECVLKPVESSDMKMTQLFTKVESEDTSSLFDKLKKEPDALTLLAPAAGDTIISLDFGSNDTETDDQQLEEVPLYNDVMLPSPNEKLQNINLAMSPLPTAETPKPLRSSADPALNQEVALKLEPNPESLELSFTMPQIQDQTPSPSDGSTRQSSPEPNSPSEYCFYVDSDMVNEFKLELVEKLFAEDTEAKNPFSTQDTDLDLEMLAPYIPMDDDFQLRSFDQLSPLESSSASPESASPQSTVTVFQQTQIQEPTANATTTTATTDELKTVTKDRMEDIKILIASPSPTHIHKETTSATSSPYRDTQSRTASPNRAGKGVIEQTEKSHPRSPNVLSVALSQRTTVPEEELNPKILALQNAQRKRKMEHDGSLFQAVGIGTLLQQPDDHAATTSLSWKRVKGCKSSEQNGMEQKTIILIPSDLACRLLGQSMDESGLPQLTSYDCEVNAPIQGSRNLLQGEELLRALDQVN
Sequence of Cytochrome P450 3A4 (Homo sapiens) (P08684 whole entry, looked up): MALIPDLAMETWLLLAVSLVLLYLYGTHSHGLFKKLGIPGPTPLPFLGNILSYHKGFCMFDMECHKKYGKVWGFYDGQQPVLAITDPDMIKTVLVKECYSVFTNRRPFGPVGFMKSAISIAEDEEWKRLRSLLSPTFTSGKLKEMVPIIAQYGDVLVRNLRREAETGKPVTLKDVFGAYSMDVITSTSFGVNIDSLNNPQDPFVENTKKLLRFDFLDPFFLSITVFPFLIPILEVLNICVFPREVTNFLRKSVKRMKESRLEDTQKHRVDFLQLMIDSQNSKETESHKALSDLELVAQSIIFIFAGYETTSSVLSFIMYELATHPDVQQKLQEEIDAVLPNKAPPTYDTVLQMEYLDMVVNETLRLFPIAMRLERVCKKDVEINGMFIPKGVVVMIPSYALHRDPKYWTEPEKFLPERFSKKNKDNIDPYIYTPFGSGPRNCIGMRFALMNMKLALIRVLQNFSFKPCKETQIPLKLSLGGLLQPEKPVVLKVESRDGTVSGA

CC/C(=C\C(=N/O)C(N)=O)C(C)[N+](=O)[O-] (stereo not given)
not listed: [17]
inactive: all other assays above

CNS(=O)(=O)c1cc(C(=O)N2CCC(CCN3C4CCC3CC(n3c(C)nc5ccccc53)C4)(c3cccc(F)c3)CC2)c(Cl)cc1F (stereo not given)
inactive: [1] | [3] | [4] | CYP3A5 (gene 1577) | [10] | [12] | [13] | [14] | [15]
active: CYP2E1 (gene 1571) 17.7 µM | CYP4A11 (gene 1579) 18.5 µM | [2] 29 µM | [17] 29.6 µM | [5] 9.92 µM | [6] 18.4 µM | [7] 22.7 µM | [8] 21.5 µM | [9] 31.8 µM | [11] 30.8 µM | [16] 23.5 µM

O=C(NS(=O)(=O)/C=C/c1ccccc1)c1ccc(F)cc1Cl
active: CYP2E1 (gene 1571) 22.3 µM | [1] 11.3 µM | [5] 28.7 µM | [6] 2.67 µM | [8] 23.4 µM | [16] 27.9 µM
not listed: [17]
inactive: all other assays above

COc1ccc(/C=C/S(=O)(=O)NC(=O)c2ccc(C)cc2Cl)cc1
active: CYP2E1 (gene 1571) 69.6 µM | [5] 20.1 µM | [9] 80.8 µM
not listed: [17]
inactive: all other assays above

CCOC(=O)c1ccc(C2CCC(NC[C@H](O)COc3ccc(O)c(NS(C)(=O)=O)c3)CC2)cc1 (stereo not given in full)
inactive: all assays above

COC(=O)c1ccccc1O
inactive: all assays above

Cn1c(=O)c2c(ncn2C)n(C)c1=O
inactive: all assays above

COC(=O)CC(=O)OC
active: CYP2E1 (gene 1571) 33 µM | [1] 2.53 µM | [5] 3.64 µM | [6] 50 µM | [8] 50 µM
not listed: [17]
inactive: all other assays above

Cc1c(-c2cccnc2)c2ccccc2n1CCCCC(=O)O
active: [5] 21.3 µM
not listed: [17]
inactive: all other assays above

O=c1[nH]c2ccc(S(=O)CCN3CCC(Cc4ccc(F)cc4)CC3)cc2o1 (stereo not given)
active: CYP2E1 (gene 1571) 50 µM | CYP4A11 (gene 1579) 82.6 µM | [1] 12.5 µM | [2] 50 µM | [3] 30.7 µM | [4] 50 µM | [5] 90.1 µM | [6] 80.3 µM | [7] 80 µM | [8] 72.5 µM | [9] 87.5 µM | [11] 71.6 µM | [12] 50 µM | [14] 50 µM | [16] 74.7 µM
inactive: [17] | CYP3A5 (gene 1577) | [10] | [13] | [15]

Oc1ccc2c(c1)-c1ccccc1C2
active: [8] 4.87 µM
inactive: all other assays above

CC(C)c1cccc(C(C)C)c1N1C(=O)c2ccc(O)cc2C1=O
active: CYP2E1 (gene 1571) 89.7 µM | CYP4A11 (gene 1579) 72 µM | [1] 11.6 µM | [2] 74.9 µM | [4] 86.2 µM | [5] 87.9 µM | [6] 77.7 µM | [7] 72 µM | [8] 93.3 µM | [16] 80.7 µM
inactive: all other assays above
